{"source": "PubChem BioAssay (NCI)", "note": "This is part of a sample that, as a whole, favours compounds with a hit. Of some 83,000 tested, about 20% had one in any assay.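 Treatment: one concentration, 48 hours, 96-well format. Scoring: percent growth, with anything below 10 considered active.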 Unmarked numbers belong to inactive results. Activity calls are given as the source filed them."}
{"system": "SNB-75 CNS", "experiment": "NCI-60 one-dose screen, 48 h (100 = growth as untreated, 0 = no growth, -100 = all killed)", "conditions": "10 µM unless noted", "units": {"growth": "%"}}
{"smiles": "O=C1/C(=C/c2cccc3cnccc23)Cc2cc(F)ccc21", "growth": 107}
{"smiles": "COC(OC)C1(c2ccccc2)NC(=O)NC1=O", "note": "(stereo unspecified)", "growth": 94}
{"smiles": "c1cncc(-c2nc3ccccc3[nH]2)c1", "growth": 96.9}
{"system": "SNB-19 CNS", "experiment": "NCI-60 one-dose screen, 48 h (100 = growth as untreated, 0 = no growth, -100 = all killed)", "conditions": "10 µM unless noted"}
{"smiles": "COC(=O)c1oc2c(C(=O)/C=C/c3ccc(OC)cc3)c(OCCN3CCOCC3)ccc2c1C", "growth": "-2.78% (active)"}
{"smiles": "CN(C)c1ccc(/C=N/n2c(-c3cc(F)c(Cl)cc3Cl)nn(CN3CCOCC3)c2=S)cc1", "growth": "99.4%"}
{"smiles": "CS(=O)(=O)OCC(COS(C)(=O)=O)C(c1ccccc1)c1ccccc1", "growth": "105%"}
{"smiles": "Nc1ncnc2c1c(C(F)(F)F)cn2[C@@H]1O[C@H](CO)[C@@H](O)[C@H]1O", "growth": "14.6%"}
{"smiles": "Cc1nccc2c3ccc(OCc4cn(Cc5ccc(Br)cc5)nn4)cc3n(CCCc3ccccc3)c12", "growth": "47.3%"}
{"smiles": "[2H]c1nc(Nc2ncc(F)c(-c3cc(F)c4nc(C)n(C(C)C)c4c3)n2)c([2H])c([2H])c1CN1CCN(CC)CC1", "growth": "61.8%"}
{"smiles": "COc1cc(/C=C2/Oc3cc4occc4c(OC)c3C2=O)ccc1OCC(=O)Nc1ccncc1", "growth": "106%"}
{"smiles": "COc1ccc2c(c1)OC(N)=C(C#N)C2c1ccc(F)cc1", "note": "(stereo unspecified)", "growth": "30.1%"}
{"smiles": "CCCCCCCCCCCCCCCCNc1ccccc1", "growth": "108%"}
{"smiles": "O=C(Nc1ccc(-n2ccc3c(NC(=O)c4ccccc4)ncnc32)cc1)c1cccc(C(F)(F)F)c1", "growth": "57.4%"}
{"smiles": "COc1ccc(/C(Cl)=N/N=C(\\Cl)c2cc(OC)c(OC)c(OC)c2)cc1OC(C)=O", "growth": "92.3%"}
{"smiles": "O=C1C(Cl)=C(Nc2ccccc2)C(=O)C(Cl)=C1Nc1ccccc1", "growth": "129%"}
{"smiles": "O=C(Nc1ccc(-n2cc(-c3ccncc3)c(-c3ccc(O)c(Cl)c3)n2)cc1)c1cc(C(F)(F)F)cc(C(F)(F)F)c1", "growth": "66.2%"}
{"smiles": "CCn1c(C)nc([N+](=O)[O-])c1Sc1nc(N)nc2nc[nH]c12", "growth": "95.1%"}
{"smiles": "Cc1cn(C2CC(N=[N+]=[N-])C(COP(=O)(O)OP(=O)(O)OP(=O)(O)O)O2)c(=O)[nH]c1=O", "note": "(stereo unspecified)", "growth": "102%"}
{"smiles": "COc1cc(/C=C\\c2cc(/C=C\\c3ccc(O)c(OC)c3)n(C(=O)CNc3ccccc3OC)n2)ccc1O", "growth": "70.9%"}
{"smiles": "COc1ccc(Cl)cc1NC(=O)c1cc2c([nH]1)-c1nc(NC(=O)C(C)C)sc1CC2", "growth": "110%"}
{"smiles": "O=C(/C=C/c1ccco1)c1cccc(Nc2nc(Nc3ccccc3)nc(Nc3ccccc3)n2)c1", "growth": "92.4%"}
{"smiles": "O=C(Nc1ccc(-n2ccc3c(NC(=O)c4ccccc4)ncnc32)cc1)Nc1ccc(Cl)c(C(F)(F)F)c1", "growth": "9.33% (active)"}
{"smiles": "CN(C)CCCOc1c(Br)cc(/C=C/C(=O)N(C)CCc2cc(Br)c(OCCCN(C)C)c(Br)c2)cc1Br", "growth": "48.6%"}
{"smiles": "C=C(C)[C@@H]1C/C=C(\\COC(=O)[C@H](OC(C)=O)C(NC(=O)c2ccccc2)c2ccccc2)CC[C@H]2O[C@]2(C)CC/C=C(\\C)CC1", "note": "(stereo partly specified)", "growth": "80.2% [5 µM]"}
{"smiles": "COc1ccc(Cl)cc1NC(=O)c1cc2c([nH]1)-c1nc(NC(=O)C(C)(C)C)sc1CC2", "growth": "44%"}
{"smiles": "CC1CCC(C(C)C)C(NN)C1", "note": "(stereo unspecified)", "growth": "106%"}
{"smiles": "Cl[C@@H]1CCO[C@H](c2cc3ccccc3c3ccccc23)C1", "growth": "91.7%"}
{"smiles": "C[C@]12CC[C@@H]3c4ccc(O)c(N)c4CC[C@H]3[C@@H]1CC[C@@H]2O", "growth": "109%"}
{"smiles": "COc1ccc(/C=C/C(=O)c2ccc(-n3cc(CN4CCN(c5cc6c(cc5F)c(=O)c(C(=O)O)cn6C5CC5)CC4)nn3)cc2)cc1OC", "growth": "44.7%"}
{"smiles": "COc1ccc(-c2nn(-c3ccc(NC(=O)c4ccc(Cl)c(C(F)(F)F)c4)cc3)cc2-c2ccncc2)cc1Cl", "growth": "42.7%"}
{"smiles": "O=C(O)c1cc2ccccc2cc1Nc1ccccc1", "growth": "94.6%"}
{"smiles": "COc1ccc(Cn2cc3c(c2-c2cc(OC)c(OC)c(OC)c2)CCc2c(CO)noc2-3)cc1", "growth": "30.2%"}
{"smiles": "COc1cc(C(=O)N2CCN(C(=O)c3cc(OC)c(OCc4ccccc4)cc3N)CC2)c(N)cc1OCc1ccccc1", "growth": "108%"}
{"smiles": "Nc1ccc(S(=O)(=O)Nc2ccnn2-c2ccccc2)cc1", "growth": "108%"}
{"smiles": "COc1ccc(-c2nnc(SCC(=O)Nc3ccc(C(=O)/C=C/c4ccccc4)cc3)o2)cc1OC", "growth": "92.2%"}
{"smiles": "CCC(N)(C(=O)O)c1ccc(F)cc1", "note": "(stereo unspecified)", "growth": "107%"}
